# Structures can show the parent of a compound that is named as a salt.
# Columns and labels:
# Details in all cases: incubation time: 27 h, anaerobic, 37 °C;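 for the amine columns active = adjusted P below 0.05 in both replicates with a change the same way and a mean fold change under 0.8 or over 1.25; inactive = the rest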
# [1] = system: Clostridium sporogenes DSM 1664; test: growth (OD595) fold change vs plate DMSO controls (fold change (ratio)); higher = more growth
# Procedure, shortened: (§1)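 Growth is the fold change relative to the median of plate DMSO controls. Readings came from anaerobic mGAM cultures in 96-well plates grown for 27 h at 37 °C and read at 595 nm. They were blank-subtracted, corrected for compound background with 20 µM compound solutions in water, and converted to OD with a calibration factor of 5. Values are means of 2 biological replicates, and fold changes above 1.5 were set to NA.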
# Escherichia coli IAI1 [2] = test: as above
# Procedure, shortened: as §1
# [3] = system: Klebsiella aerogenes DSM 30053; test: as above
# Procedure, shortened: as §1
# [4] = system: Ruminococcus gnavus DSM 108212; test: as above
# Procedure, shortened: as §1
# [5] = system: Klebsiella aerogenes DSM 30053; test: fold change of Histamine concentration vs plate DMSO controls (fold change (ratio)); higher = more amine produced, active = hit call of the paper (significant change in both replicates, either direction)
# Procedure, shortened: (§2)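 Each value is the fold change relative to DMSO-only wells on the same plate. Four gut bacterial strains were grown anaerobically in mGAM at 37 °C for 27 h in 80 µL wells, starting at OD 0.1 before a 1:1 dilution, with compounds at 20 µM final (sweeteners 50 µM). Whole cultures were extracted with cold acetonitrile/methanol containing 0.1% formic acid, centrifuged, and amines were quantified by LC–triple-quadrupole MS (dynamic MRM) against external calibration curves with within-batch drift correction. Values are means of 2 biological replicates.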
# [6] = system: Clostridium sporogenes DSM 1664; test: fold change of Tryptamine concentration vs plate DMSO controls (fold change (ratio)); higher = more amine produced, active = hit call of the paper (significant change in both replicates, either direction)
# Procedure, shortened: as §2
# [7] = system: Ruminococcus gnavus DSM 108212; test: as above
# Procedure, shortened: as §2
# Escherichia coli IAI1 [8] = test: fold change of Putrescine concentration vs plate DMSO controls (fold change (ratio)); higher = more amine produced, active = hit call of the paper (significant change in both replicates, either direction)
# Procedure, shortened: as §2
# [9] = system: Klebsiella aerogenes DSM 30053; test: as above
# Procedure, shortened: as §2
# Escherichia coli IAI1 [10] = test: fold change of Cadaverine concentration vs plate DMSO controls (fold change (ratio)); higher = more amine produced, active = hit call of the paper (significant change in both replicates, either direction)
# Procedure, shortened: as §2
# [11] = system: Klebsiella aerogenes DSM 30053; test: as above
# Procedure, shortened: as §2
# [12] = system: Ruminococcus gnavus DSM 108212; test: fold change of 2-Phenylethylamine concentration vs plate DMSO controls (fold change (ratio)); higher = more amine produced, active = hit call of the paper (significant change in both replicates, either direction)
# Procedure, shortened: as §2
Structure (SMILES),growth [1],growth (Escherichia coli IAI1 [2]),growth [3],growth [4],fold change of Histamine concentration [5],fold change of Tryptamine concentration [6],fold change of Tryptamine concentration [7],fold change of Putrescine concentration (Escherichia coli IAI1 [8]),fold change of Putrescine concentration [9],fold change of Cadaverine concentration (Escherichia coli IAI1 [10]),fold change of Cadaverine concentration [11],fold change of 2-Phenylethylamine concentration [12]
C[C@]12CC[C@@H]3c4ccc(O)cc4CC[C@H]3[C@@H]1C[C@@H](O)[C@@H]2O [Estriol] (20 µM),1.12,0.963,1.17,1.15,0.888 (inactive),1.01 (inactive),0.936 (inactive),0.991 (inactive),0.993 (inactive),1.02 (inactive),1.02 (inactive),0.884 (inactive)
O=C(Oc1ccccc1)n1c(C(F)(F)F)nc2cc(Cl)c(Cl)cc21 (20 µM),0.822,0.604,0.714,0.827,1.39 (active),1.11 (inactive),0.875 (inactive),1.38 (active),0.931 (inactive),1.59 (active),0.926 (inactive),0.917 (inactive)
CC(NCCC(c1ccccc1)c1ccccc1)c1ccccc1 (stereo unspecified) [Fendiline hydrochloride] (20 µM),0.961,0.952,0.98,1.09,1.06 (inactive),0.941 (inactive),0.888 (inactive),1.18 (inactive),1.03 (inactive),0.196 (active),0.998 (inactive),0.98 (inactive)
CNCc1cc(-c2ccccc2F)n(S(=O)(=O)c2cccnc2)c1 [Vonoprazan] (20 µM),1.08,0.967,0.975,1.04,1.04 (inactive),1 (inactive),1.02 (inactive),0.503 (inactive),1 (inactive),0.483 (inactive),0.982 (inactive),0.999 (inactive)
NC(=O)[C@@H]1CCCN1C(=O)[C@H](Cc1c[nH]cn1)NC(=O)[C@@H]1CCC(=O)N1 [Thyrotropin-Releasing Hormone] (20 µM),0.956,0.979,1.02,0.996,0.966 (inactive),0.998 (inactive),1 (inactive),1.02 (inactive),1 (inactive),0.999 (inactive),1 (inactive),0.998 (inactive)
CCCCC[C@H](O)/C=C/[C@H]1[C@H](O)CC(=O)[C@@H]1CCCCCCC(=O)O [Alprostadil] (20 µM),1.02,0.977,1.01,1.01,1.08 (inactive),0.957 (inactive),0.987 (inactive),1.05 (inactive),1.01 (inactive),1.01 (inactive),0.997 (inactive),0.985 (inactive)
CC(C)NCC(O)c1ccc(NS(C)(=O)=O)cc1 (stereo unspecified) [Sotalol hydrochloride] (20 µM),0.907,0.97,1.2,1.01,0.907 (inactive),1.03 (inactive),1.18 (inactive),0.935 (inactive),1.06 (inactive),1.08 (inactive),1.12 (inactive),1.36 (inactive)
Cc1cccc(C)c1NC(=O)CN1CCN(CCCC(c2ccc(F)cc2)c2ccc(F)cc2)CC1 [Lidoflazine] (20 µM),0.947,1,1.05,1.22,1.01 (inactive),1.04 (inactive),0.863 (inactive),1.09 (inactive),1 (inactive),0.995 (inactive),0.996 (inactive),0.906 (inactive)
COc1c2occc2c(OC)c2c(=O)cc(C)oc12 [Khellin] (20 µM),0.981,0.994,1.03,1.11,1.06 (inactive),1 (inactive),1.04 (inactive),1 (inactive),1.01 (inactive),1.02 (inactive),0.992 (inactive),1.09 (inactive)
Nc1nc(NC2CC2)c2ncn([C@H]3C=C[C@@H](CO)C3)c2n1 [Abacavir sulfate] (20 µM),1.25,1.05,1.02,1.02,1.04 (inactive),0.969 (inactive),0.953 (inactive),1.03 (inactive),1.04 (inactive),0.969 (inactive),0.992 (inactive),0.935 (inactive)
N[C@@H](Cc1cc(I)c(Oc2cc(I)c(O)c(I)c2)c(I)c1)C(=O)O [(L) Thyroxine] (20 µM),1.27,0.975,1.01,0.958,1.05 (inactive),1.27 (inactive),0.99 (inactive),1.01 (inactive),1 (inactive),1 (inactive),1.01 (inactive),1.03 (inactive)
CO/N=C1\CN(c2nc3c(cc2F)c(=O)c(C(=O)O)cn3C2CC2)CC1CN (stereo unspecified) [Gemifloxacin mesylate] (20 µM),0.00381,0.0388,0.126,0.376,0.0873 (active),0.0398 (active),0.148 (active),0.735 (inactive),0.66 (inactive),0.223 (active),0.992 (inactive),0.159 (active)
Cc1c(NC(C)C)c(=O)n(-c2ccccc2)n1C [Isopyrin hydrochloride] (20 µM),1.12,1.02,1.02,1,0.951 (inactive),1.03 (inactive),1.2 (inactive),1.14 (inactive),0.943 (inactive),1.02 (inactive),1 (inactive),1.32 (inactive)
